Values joined by “and” are separate entries in the source; they are usually repeats but may differ in a detail not shown here. Equal entries are not always repeated. This is part of a sample that, as a whole, favours compounds with a hit. Of some 83,000 tested, about 20% had one in any assay.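 The endpoint reported here, percent growth, reads 100 for growth as untreated, 0 for no net growth and -100 for all cells dead.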 Active and inactive are the calls of the source. The calls were made as follows: active = growth percent below 10; inactive = the rest.

This experiment deals with SF-539 CNS. The experiment can be described thus: NCI-60 one-dose screen, 48 h (100 = growth as untreated, 0 = no growth, -100 = all killed). As to conditions: 10 µM unless noted.
Take `COc1ccc2c(c1)c(-c1nc(-c3c[nH]c4c(Cl)nccc34)cs1)cn2C`: the growth is 89.7% (inactive).

For `C[C@]12CCc3c(ccc4cc(O)ccc34)[C@@H]1C[C@H](O)[C@@H]2O`, the growth is 102% (inactive).

Turning to `ON=C1CCCCCCCC1`, the growth is 92.1% (inactive) and 102% (inactive).

Take `CCCCCCCCCCCCCCCC[N+](C)(C)CCN(Cc1ccc(OC)cc1)c1ncccn1`: the growth was -91.3% (active) and 71.2% (inactive).

As to `Cc1nc2sc(C(=O)Nc3cccc4ncccc34)c(N)c2cc1C(C)O` (centres undefined), the growth is 82.4% (inactive).

For `C=C[C@]1(C)C=C2CC[C@@H]3C(C)(C)C(=O)CC[C@@]3(C)[C@@H]2CC1`, the growth was 103% (inactive).

For the compound `CC[C@H](C)[C@H](NC(=O)[C@H](CCCCN)NC(=O)[C@H](CCCCN)NC(=O)[C@@H](NC(=O)[C@@H](NC(=O)[C@@H](N)Cc1cnc[nH]1)[C@@H](C)CC)[C@@H](C)CC)C(=O)N[C@@H](CCCNC(=N)N)C(=O)N[C@H](C(=O)N[C@@H](Cc1c[nH]c2ccccc12)C(=O)N[C@@H](Cc1ccc(O)cc1)C(=O)N[C@@H](CCCNC(=N)N)C(=O)N[C@@H](CCCCN)C(=O)N[C@@H](C)C(=O)N[C@@H](Cc1c[nH]c2ccccc12)C(=O)N[C@@H](Cc1cnc[nH]1)C(=O)N[C@H](C(=O)N[C@@H](CC(C)C)C(=O)NCC(=O)N[C@@H](CCCCN)C(=O)N[C@H](C(N)=O)C(C)C)C(C)C)[C@@H](C)O`, the growth was -12.2% (active).

With `CC(=O)N1N=C(c2ccc(F)cc2)CC1c1sc(N(C)Cc2ccccc2)nc1Cl` (centres undefined), the growth was 104% (inactive).

Turning to `Cn1ccnc1CN1CCSC(C(=O)Nc2ccccc2)C1` (centres undefined), the growth was 96% (inactive).

As to `COc1ccc(/C=C2/C(=O)N=C3N2NC(c2ccccc2)=CN3c2ccccc2)cc1`, the growth is 94.8% (inactive).

As for `Cc1oc2c(Cc3ccc(NC(=O)c4ccc(Cl)cc4)cc3)ncnc2c1C(=O)NO`, the growth is 104% (inactive).

On to `CCN1CCN(C(=O)[C@]23CC[C@@H](C)[C@H](C)[C@@H]2C2=CC[C@@H]4[C@@]5(C)CCC(=O)C(C)(C)[C@@H]5CC[C@@]4(C)[C@]2(C)CC3)CC1`, for which the growth was -79.8% (active).

With `CC/C=C\C/C=C\C[C@H](O)C/C=C1/C(=O)C=C[C@@H]1C/C=C\CCCC(=O)OC`, the growth is 1.23% (active).

As for `COc1ccc(-c2nnc3n(C)c(=O)c4ccccc4n23)cc1O`, the growth was -3.83% (active).

Take `Cc1ccc(NC(=O)c2ccc(CN3CCN(C)CC3)cc2)cc1Nc1nccc(-c2cccnc2)n1`: the growth is 75.5% (inactive) and 38.2% (inactive).

On to `OCCN1CCN(CC/C=C2\c3ccccc3Sc3ccc(Cl)cc32)CC1`, for which the growth is 31.8% (inactive) and 59.7% (inactive).

As for `COc1cc(-c2nn(-c3cccc(NC(=O)CCN4CCN(C)CC4)c3)cc2-c2ccncc2)ccc1Cl`, the growth is -19.6% (active).

For the compound `Cc1cnc(C(=O)NNc2nc3sc4c(c3c(=O)[nH]2)C(C)CCC4)cn1` (centres undefined), the growth was 10.1% (inactive).

`Cc1nc(-n2[nH]c(=O)ccc2=O)sc1N=Nc1ccccc1`: the growth was 99.8% (inactive).

For the compound `CC(=O)c1c(C)nc(SCC(=O)Nc2ccc(Cl)cc2)n1-c1ccc(Cl)cc1`, the growth is 95.8% (inactive).

For the compound `C[N+]1=C(/C=C\C=C\c2ccccc2)C(C)(C)c2ccccc21`, the growth is 8.59% (active).

Consider `COc1cc(/C=C(/c2ccccc2)[N+](=O)[O-])c(OC)c2c1OCO2`, for which the growth is -90.5% (active).

For `C=C1C(=O)O[C@H]2[C@H]1CC/C(COC(=O)NCCCCNC(=O)OC/C1=C/CC[C@@]3(C)O[C@H]3[C@H]3OC(=O)C(=C)[C@@H]3CC1)=C\CC[C@@]1(C)O[C@@H]21`, the growth is -23.6% (active).

With `COc1ccc(N2CCN(S(=O)(=O)c3oc(-c4ccccc4)nc3C#N)CC2)cc1`, the growth was 68.2% (inactive).

Regarding `COc1ccc(-c2cc3cnc4ccccc4c3oc2=O)cc1`, the growth is 102% (inactive).

`CCOC(=O)c1nc2c3ccccc3cnn2c1C(=O)c1ccc(OC)cc1`: the growth is 97.7% (inactive).

As to `Cc1ccc2c(c1)C(C)Cc1c(ncnc1-n1cnc3cc(C)ccc31)N2C` (centres undefined), the growth is 16.8% (inactive).

With `CCN1C(=O)N(c2ccccc2)C2NC(=S)N(/N=C/C=C/c3ccccc3)C21` (centres undefined), the growth is -27% (active).

Take `COc1ccc(-c2[nH]c3ccccc3c2-c2ccc(OC)cc2)cc1`: the growth was 45.3% (inactive).

In the case of `COc1ccc(Cn2cc(C(=O)Nc3cccnc3Nc3ccccc3)nn2)cc1`, the growth was 95.6% (inactive).

Turning to `CSc1nnc(-c2cc3c([nH]c4ccccc43)c(-c3cccc(O)c3)n2)n1-c1ccc(C)cc1`, the growth is 32.3% (inactive).

For the compound `CN(Cc1ccccc1)c1nc(Cl)c(C2CC(c3ccc4c(c3)OCO4)=NN2c2cc(Cl)cc(Cl)c2)s1` (centres undefined), the growth was 103% (inactive).

In the case of `COc1ccc(C2Nc3nc(SC)nc(N)c3N=C3c4ccccc4CCC32)cc1` (centres undefined), the growth was 90.5% (inactive).

Take `CCN(CC)CCOc1ccc(/C(=C(\Cl)c2ccccc2)c2ccccc2)cc1`: the growth is -5.76% (active) and 29.9% (inactive).

For `O=C1/C(=C/c2ccccc2)CN(C(=O)C(Cl)Cl)C/C1=C\c1ccccc1`, the growth is -14.9% (active).

On to `Cc1ccc(S(=O)(=O)OC[C@@]2(C)CC[C@]3(C)CC[C@]4(C)C(=CC[C@@H]5[C@@]6(C)CCCNC(C)(C)[C@@H]6CC[C@]54C)[C@@H]3C2)cc1`, for which the growth is -93.2% (active).

As to `O=C1/C(=C/c2cn(-c3ccccc3)nc2-c2ccccc2)SC(=S)N1c1ccc(Cl)cc1`, the growth was 84.2% (inactive).

For the compound `O=c1ccc2nc(-c3ccccn3)nn(-c3ccccc3)c-2c1`, the growth is 103% (inactive).

`C[C@@H]1CC[C@@H]2[C@@H]1[C@H](OC(=O)/C=C/c1ccccc1)[C@]1(c3ccccc3)C[C@@H](NC(=O)CO)[C@@]2(C)O1`: the growth was 97.9% (inactive).

The record behind these values is PubChem BioAssay (NCI).
